Results from ChEMBL document CHEMBL4513216, “Probing the Open Global Health Chemical Diversity Library for Multistage-Active Starting Points for Next-Generation Antimalarials” (ACS Infect Dis, 2020).
The whole screen tested about 69,000 compounds, of which about 8,600 (12%) showed an effect of 50% or more. The sample as a whole holds a higher share of strong results than the screen did.

System: Plasmodium berghei
Test: Screen against P. berghei liver stage (PbLuc), transformed with Luciferase, at 10uM
Type: functional, HepG2
Details: tested at 10 uM

Compared with `Cc1cc(Br)oc1C(=O)N1CCN(CC(N)=O)CC1`, `Cc1cc(Br)oc1C(=O)N1CCCN(CC(N)=O)CC1` is higher in INHIBITION: 20.9% for the first, 30.3% for the second.

First: CC(=O)N1CCCN(C(=O)c2oc(Br)cc2C)CC1
Second: CCOC(=O)N1CCN(C(=O)c2sc(-c3ccccc3F)nc2C)CC1
The INHIBITION of the first is higher: 58.5% for the first, 39.9% for the second.

Going from `Cn1cc(C2CC(=O)NC23CCN(CC2CC2)CC3)cn1` (stereo not drawn) to `C[C@H]1CN(C(=O)c2cccnc2)C[C@@]12CCN(CCN1CCCC1)C2=O`, the INHIBITION falls from 48.7% to 23.6%.

Going from `Cc1nc(N2CCCC2)nc2c1CCN(Cc1ccco1)CC2` to `CCc1nc2c(c(N3CCOCC3)n1)CCN(C(=O)c1ccon1)CC2`, the INHIBITION rises from 15.1% to 52.2%.

First: Cc1ccc(F)c2c1N(C(=O)c1cn(CC(=O)N(C)C)nn1)CCC2
Second: CC(=O)N1CCCC1c1nc(C)cc(-c2ccc(F)cc2)n1 (stereo not drawn)
The INHIBITION of the first is lower: -9.21% for the first, 48.4% for the second.

First: CN(C)CCN1CCOCC2(C1)CN(Cc1nccs1)CCO2 (stereo not drawn)
Second: CCn1cc(CN2CCCN(C(=O)CCc3nccs3)CC2)cn1
The INHIBITION of the first is higher: 14.1% for the first, 1.78% for the second.

First: CS(=O)(=O)c1ccc(NC(=O)CSc2ccc3c(c2)CCC3)cc1
Second: NS(=O)(=O)c1ccc(NC(=O)CSc2ccc3c(c2)CCC3)cc1
The INHIBITION of the first is lower: 31.2% for the first, 66.8% for the second.

Going from `NC(=O)c1cccc(NC(=O)CSc2ccc3c(c2)CCC3)c1` to `CS(=O)(=O)c1ccc(NC(=O)CSc2ccc3c(c2)CCC3)cn1`, the INHIBITION rises from 40.6% to 53.4%.

Compared with `CN1C(=O)c2ccc(NC(=O)CSc3ccc4c(c3)CCC4)cc2C1=O`, `CNC(=O)NC(=O)CSc1ccc2c(c1)CCC2` is higher in INHIBITION: 11.5% for the first, 54.3% for the second.

Compared with `CNC(=O)Cc1noc(Cc2ccc3c(c2)CCCC3)n1`, `CS(=O)(=O)c1ccc(NC(=O)NCc2ccc3c(c2)CCC3)cn1` is higher in INHIBITION: 15.9% for the first, 24% for the second.

Compared with `CNC(=O)NC(=O)CCSc1ccccc1C`, `CNC(=O)NC(=O)CN(Cc1ccc(C#N)cc1)Cc1cccc(F)c1` is lower in INHIBITION: 29.8% for the first, -0.85% for the second.

Going from `CN(C)CCO[C@@H]1CC[C@H]2[C@H]1OCCN2C(=O)c1ccccc1F` to `O=C(CCOc1ccccc1F)N1CCCCC1Cn1cccn1` (stereo not drawn), the INHIBITION falls from 35.2% to -21.5%.

Compared with `CC(C)(C)c1nccc(N2CCCCC2CCNS(C)(=O)=O)n1` (stereo not drawn), `Cc1nc(C2CCN(S(C)(=O)=O)CC2)nc(N2CCCC2)c1C` is higher in INHIBITION: -1.79% for the first, 11.25% for the second.

Going from `Cc1cnn(CC2CCCN2Cc2nnc(C3CC3)o2)c1` (stereo not drawn) to `Cc1cnn(CC2CN(CC(=O)Nc3nncs3)CCO2)c1` (stereo not drawn), the INHIBITION rises from 2.3% to 30.76%.

Compared with `O=C(c1ccc(N2CCOCC2)nc1)N1CCCC(n2ccnc2)C1` (stereo not drawn), `O=C(c1ccccn1)N1CCc2ncnc(N3CCOCC3)c2CC1` is lower in INHIBITION: 13.05% for the first, -64.5% for the second.

Going from `CC(C)CN1CCC2(C=C(C(=O)N3CCCC3)c3ccccc32)CC1` to `O=C(c1cn[nH]c1)N1CCC2(CCCN(Cc3ccc(F)c(F)c3)C2)C1` (stereo not drawn), the INHIBITION rises from -17% to 25.8%.

Going from `Cc1cc(CN2CCN(C(=O)CCc3cccs3)CC2)on1` to `O=C(CNC1CCc2ncnn2C1)NCCc1cccs1` (stereo not drawn), the INHIBITION rises from -9.08% to 12.3%.

Going from `Cc1cccc(COCC2c3nnn(C)c3CCN2Cc2ccoc2)n1` (stereo not drawn) to `COc1ccccc1CN1CCCCC1c1n[nH]cc1-c1cc(C)no1` (stereo not drawn), the INHIBITION rises from -5.08% to 24.8%.

First: CC(=O)N(Cc1ncc(C)o1)C1CCN(Cc2ccon2)C1 (stereo not drawn)
Second: O=C(CNC1CCc2ncnn2C1)N(Cc1cccs1)C1CC1 (stereo not drawn)
The INHIBITION of the first is lower: 3.73% for the first, 27.7% for the second.

First: CO[C@H]1CN(C(=O)c2ccc(-c3ccccc3)[nH]2)CC[C@H]1N
Second: NC(=O)CN1CCC(c2cccc(Oc3ccccc3)n2)CC1
The INHIBITION of the first is lower: -22.4% for the first, -11.4% for the second.

Compared with `O=C(c1cnccn1)N1C[C@H]2CC[C@@H](C1)N(S(=O)(=O)c1cccnc1)C2`, `O=C(NC1CC1)N1CCc2ccc(=O)n(Cc3cccnc3)c2CC1` is higher in INHIBITION: -6.34% for the first, 45.2% for the second.

Going from `Cc1nc(CN(C)S(=O)(=O)c2ccc(F)cc2Br)no1` to `Cc1nc(CN(C)S(=O)(=O)c2ccccc2Br)no1`, the INHIBITION rises from 18.9% to 58.1%.

Going from `Cc1nc(CN(C)S(=O)(=O)c2ccccc2C(F)(F)F)no1` to `CCCc1noc(CCC(=O)Nc2cc(C(F)(F)F)c[nH]c2=O)n1`, the INHIBITION rises from 11.3% to 52.2%.

Compared with `Cc1cc(NCCC(=O)NC2CCCC2)nc(-c2ccncc2)n1`, `Cc1cc(-c2cnc(NCc3ccncc3)nc2C(C)C)on1` is higher in INHIBITION: 4.52% for the first, 94.1% for the second.

First: CCS(=O)(=O)N1CCC2(CN(c3cccc(F)c3)C(=O)CN2C)C1 (stereo not drawn)
Second: CN1CC(=O)N(c2cccc(F)c2)CC12CCN(S(C)(=O)=O)C2 (stereo not drawn)
The INHIBITION of the first is higher: 19.4% for the first, -5.12% for the second.

Compared with `CC(C)CS(=O)(=O)N1CCC2(CN(c3cccc(F)c3)C(=O)CN2C)C1` (stereo not drawn), `CC(C)CN1C[C@H]2CCN(Cc3cccnc3)CC[C@H]2S1(=O)=O` is lower in INHIBITION: 55.5% for the first, 42.1% for the second.

First: CCCc1n[nH]c(C2CN(C(=O)c3ccc[nH]3)CCO2)n1 (stereo not drawn)
Second: c1csc(CCNC2CCc3ncnn3C2)c1 (stereo not drawn)
The INHIBITION of the first is lower: 27.8% for the first, 68.8% for the second.

Compared with `CCc1nc2c(c(N3CCOCC3)n1)CCN(C(=O)N1CCCC1)CC2`, `CSc1nnc(C2CCN(C(=O)N3CCOCC3)CC2)n1C(C)C` is higher in INHIBITION: -28.4% for the first, 40.85% for the second.

First: COc1ccc(C(C(=O)O)N(C)Cc2c(C)nn(C)c2C)c(C)c1 (stereo not drawn)
Second: CC(C)c1nn(C)c(N(C)C)c1CNCc1ccc2c(c1)OCO2
The INHIBITION of the first is higher: 26.9% for the first, 3.75% for the second.

First: Cc1nc(C2CCN(C(=O)c3cscn3)CC2)c2sccn12
Second: Cc1csc(CCNC(=O)N2CCC(n3cccc3)CC2)n1
The INHIBITION of the first is higher: 17.4% for the first, -6.04% for the second.

First: c1ccc(-n2cc(CNC3CCc4ncnn4C3)cn2)cc1 (stereo not drawn)
Second: c1ccc(Cn2cc(CNC3CCc4ncnn4C3)cn2)cc1 (stereo not drawn)
The INHIBITION of the first is lower: 11.6% for the first, 39.5% for the second.

Going from `Clc1ccc(-n2cc(CNC3CCc4ncnn4C3)cn2)cc1` (stereo not drawn) to `Clc1ccc(-c2cnc(CNC3CCc4ncnn4C3)o2)cc1` (stereo not drawn), the INHIBITION falls from 51.3% to 39.6%.

First: COc1ccc2c(c1)OCC(CNC1CCc3ncnn3C1)=C2 (stereo not drawn)
Second: CCCOc1ccc2c(c1)OCC(CNC1CCc3ncnn3C1)=C2 (stereo not drawn)
The INHIBITION of the first is lower: 35.1% for the first, 42.1% for the second.

Going from `Clc1ccc2c(c1)C=C(CNC1CCc3ncnn3C1)CO2` (stereo not drawn) to `C1=C(CNC2CCc3ncnn3C2)COc2ccccc21` (stereo not drawn), the INHIBITION rises from 51.8% to 61.6%.

Going from `Clc1cccc(-c2nc(CNC3CCc4ncnn4C3)co2)c1` (stereo not drawn) to `COc1cccc(COCC(=O)NC(C)c2nnc3n2CCC3)c1` (stereo not drawn), the INHIBITION falls from 49.8% to -0.613%.

Going from `COc1cccc(-c2cc(C3=NC(=CN4CCN(C)CC4)NO3)[nH]n2)c1` to `O=C(O)c1cnc(-c2cccc3c2CCNC3)c(Cl)c1`, the INHIBITION falls from 33.1% to 2.15%.

Going from `CCn1nc(C)c2nnn(CC(=O)Nc3ccccc3F)c(=O)c21` to `CCC(O)CNc1nccc(-c2ccc(C)nc2C)n1` (stereo not drawn), the INHIBITION falls from 40.8% to -8.9%.

Compared with `CCN1CCC2(CN(C(=O)N(C)C)CC23CCNCC3)C1=O` (stereo not drawn), `CC(C)(C)CN1CCCC2(CCN(C(=O)c3cn[nH]c3)C2)C1` (stereo not drawn) is higher in INHIBITION: -3.58% for the first, 68% for the second.

Compared with `Cc1cccc2c1N(C)C(=O)C21CC(=O)Nc2c1cnn2C(C)(C)C` (stereo not drawn), `CN1C(=O)Cc2cc(-c3csc(CCN4CCOC4=O)n3)ccc21` is higher in INHIBITION: -23.9% for the first, 19.2% for the second.

Going from `Cc1cc(-c2cnc(NCc3cccnc3)nc2C(C)(C)C)on1` to `Cc1cc(-c2cnc(NCc3cccnc3)nc2C(C)C)on1`, the INHIBITION falls from 83.6% to 69.4%.

Going from `CCN(CC)CCNc1ncc(-c2cc(C)no2)c(-c2ccoc2C)n1` to `Cc1cc(-c2cnc(NCc3ccc4c(c3)OCO4)nc2C(C)C)on1`, the INHIBITION rises from 33.5% to 90.5%.

First: COc1ccccc1CNc1ncc(-c2cc(C)no2)c(C(C)C)n1
Second: COc1ccc(CNc2ncc(-c3cc(C)no3)c(C(C)C)n2)cc1
The INHIBITION of the first is higher: 79.7% for the first, -5.71% for the second.

Compared with `Cc1cc(-c2cnc(NCc3ccccn3)nc2C(C)C)on1`, `Cc1cnc(-c2nc(NC3CC3)ncc2-c2cc(C)no2)cn1` is lower in INHIBITION: 24.4% for the first, 8.72% for the second.

Going from `COCc1cc(NCc2ccccc2OC)ncn1` to `CNS(=O)(=O)c1ccc(F)c(C(=O)NCc2ccnc(OC)c2)c1`, the INHIBITION rises from 12.6% to 31.2%.

First: Cc1nn(C)c2c(NCc3cccnc3)nc(C(C)C)nc12
Second: CC(C)c1nn(C)c(Cl)c1CNCc1ccc2c(c1)OCO2
The INHIBITION of the first is lower: -34% for the first, 27.8% for the second.

First: CCn1ncc(S(=O)(=O)N[C@@H]2CC[C@@H](n3ccnc3)[C@@H]2O)c1C
Second: Cc1ccc(NC(=O)C(C)n2ccc(C(F)(F)F)n2)nc1 (stereo not drawn)
The INHIBITION of the first is lower: 4.65% for the first, 20.9% for the second.

Going from `Fc1cccnc1OC[C@@]12CCO[C@@H]1CCN(CC1CCOCC1)C2` to `O=C(Nc1cc(F)ccc1OCC1CCCO1)NC1CC1` (stereo not drawn), the INHIBITION rises from -17.7% to -12.1%.

Compared with `CCc1nnc(Nc2cc(C)nc(C3CCN(c4ncccn4)C3)n2)s1` (stereo not drawn), `Cc1ccc(-c2cc(C)nc(C3CCCN3S(C)(=O)=O)n2)cc1` (stereo not drawn) is lower in INHIBITION: -11.4% for the first, -70.8% for the second.

First: CC(C)(C)CN1CCCC2(CCN(C(=O)c3ccc(O)nc3)C2)C1 (stereo not drawn)
Second: CCc1c(C)sc2ncnc(N3C[C@H](O)[C@@H](N4CCCC4)C3)c12
The INHIBITION of the first is lower: 43.1% for the first, 48.5% for the second.

Going from `CN1CCC/C1=N\S(=O)(=O)c1ccc(NC(=O)c2ccco2)cc1` to `Cc1sc2nc(CCN)nc(N3CCN(S(C)(=O)=O)CC3)c2c1C`, the INHIBITION rises from -67.3% to 67.5%.

Compared with `CCc1noc(CCCC(=O)Nc2cc(C(F)(F)F)c[nH]c2=O)n1`, `CC(C)c1noc(CCC(=O)Nc2cc(C(F)(F)F)c[nH]c2=O)n1` is higher in INHIBITION: 29.8% for the first, 41.5% for the second.

Compared with `Cc1cnn(CC2CN(c3nnc(C)c(C)c3C#N)CCO2)c1` (stereo not drawn), `Cc1sc2nc(CCN)nc(N3CC(N4CCCCC4)C3)c2c1C` is higher in INHIBITION: 15.635% for the first, 86.9% for the second.

Compared with `Cc1sc2nc(CCN)nc(N3CCS(=O)(=O)CC3)c2c1C`, `CCOC(=O)N1CCN(c2nc(CCN)nc3sc(C)c(C)c23)CC1` is higher in INHIBITION: 31.3% for the first, 90.7% for the second.

First: Cc1sc2nc(CCN)nc(N3CCC(N4CCCC4)CC3)c2c1C
Second: COC(=O)CNC(=O)CSCc1nc(O)c2c(C)c(C)sc2n1
The INHIBITION of the first is higher: 39.6% for the first, 22.1% for the second.
